The panel holds about 83,000 compounds, 20% with a hit somewhere; the sample as a whole holds those more often.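 Activity criterion: percent growth below 10, measured after cells in 96-well plates were exposed to a single compound concentration for 48 hours.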 Unmarked numbers belong to inactive results. Active and inactive are the calls of the source.
What was measured:
Test in all cases: NCI-60 one-dose screen, 48 h (100 = growth as untreated, 0 = no growth, -100 = all killed)
Settings in all cases: 10 µM unless noted
SR leukemia = test system: SR leukemia
RPMI-8226 leukemia = test system: RPMI-8226 leukemia
OVCAR-8 ovarian = test system: OVCAR-8 ovarian
OVCAR-5 ovarian = test system: OVCAR-5 ovarian
OVCAR-4 ovarian = test system: OVCAR-4 ovarian
SK-OV-3 ovarian = test system: SK-OV-3 ovarian
IGROV1 ovarian = test system: IGROV1 ovarian
OVCAR-3 ovarian = test system: OVCAR-3 ovarian
HS 578T breast = test system: HS 578T breast
NCI/ADR-RES ovarian = test system: NCI/ADR-RES ovarian
T-47D breast = test system: T-47D breast
BT-549 breast = test system: BT-549 breast
MDA-MB-435 melanoma = test system: MDA-MB-435 melanoma
SW-620 colon = test system: SW-620 colon
MCF7 breast = test system: MCF7 breast
HCT-116 colon = test system: HCT-116 colon
HCC-2998 colon = test system: HCC-2998 colon
KM12 colon = test system: KM12 colon

Row | Structure (SMILES) | growth (SR leukemia) | growth (RPMI-8226 leukemia) | growth (OVCAR-8 ovarian) | growth (OVCAR-5 ovarian) | growth (OVCAR-4 ovarian) | growth (SK-OV-3 ovarian) | growth (IGROV1 ovarian) | growth (OVCAR-3 ovarian) | growth (HS 578T breast) | growth (NCI/ADR-RES ovarian) | growth (T-47D breast) | growth (BT-549 breast) | growth (MDA-MB-435 melanoma) | growth (SW-620 colon) | growth (MCF7 breast) | growth (HCT-116 colon) | growth (HCC-2998 colon) | growth (KM12 colon)
1 | CC(C)(C)C(CCc1ccc(Cl)cc1)N1CCN(C2CCCCC2)CC1 (stereo not drawn) | -13.2% (active) | 24.4% | 60.3% | 60.2% | 42.6% | 59.9% | 62.8% | 41.6% | 68.9% | 60.6% | 23.2% | 50% | 39.2% | 35% | 31.6% | 17.5% | 27% | 36.8%
2 | O=[N+]([O-])c1ccc(OCCO)cc1 | 139% | 101% | 98.7% | 97.1% | 102% | 103% | 105% | 99.9% | 99.5% | 97.8% | 101% | 109% | 105% | 101% | 94.3% | 103% | 113% | 106%
3 | Cc1cccc(Cc2cnc(NC(=O)/C=C/c3ccco3)s2)c1 | 13.7% | 27.9% | 13.7% | 39.1% | 55.6% | 33% | 22.2% | -2.76% (active) | 14.8% | -24.6% (active) | 37.2% | 25.8% | -30.7% (active) | 24.9% | 14.9% | 18.1% | 6.44% (active) | 13.3%
4 | COc1cc2ncn3c(=O)c4c5c(sc4nc3c2cc1OC)CCCC5 | 134% | 105% | 107% | 98.8% | 92.7% | 97.5% | 98.8% | 100% | 94.7% | 96% | 100% | 99.9% | 92.5% | 90.1% | 91.4% | 95.5% | 102% | 97.4%
5 | CCN1CCN(c2nc(C)cc(NCc3cc(Nc4ccnc5cc(Cl)ccc45)ccc3F)n2)CC1 | -18.8% (active) | -31.1% (active) | 17.4% | 17.8% | 26.1% | 31.5% | 15.8% | 10.5% | 9.27% (active) | 24.6% | -24.3% (active) | 36.1% | -88.4% (active) | 11.5% | 1.98% (active) | 2.33% (active) | -34.9% (active) | 26.9%
6 | COc1ccccc1CNCCCN1C(=O)c2ccc3c4c(ccc(c24)C1=O)C(=O)N(CCCNCCCCN)C3=O | 5.25% (active) | -8.59% (active) | -7.98% (active) | -12.4% (active) | -84.9% (active) | 14.2% | 8.53% (active) | -1.35% (active) | -7.25% (active) | 42.5% | -14.7% (active) | -75.6% (active) | 1.2% (active) | -0.0566% (active) | -45.7% (active) | -8.71% (active) | -71.8% (active) | -15.8% (active)
7 | CC(CN1CCCCC1)C(=O)c1ccccc1 (stereo not drawn) | 97.3% | 78% | 102% | 101% | 114% | 106% | 109% | 109% | 103% | 108% | 99.2% | 116% | 104% | 104% | 91% | 112% | 119% | 105%
8 | O=c1cc(C2NNC(=S)N2)c2ccc3ccccc3c2o1 (stereo not drawn) | 97.8% | 74.8% | 97.4% | 109% | 101% | 97.2% | 76.8% | 106% | 71% | 101% | 73.1% | 94% | 102% | 92.2% | 86.9% | 95.4% | 113% | 100%
9 | CNC(=O)NCC1OC(n2cnc3c(NC(=O)Nc4ccccc4)ncnc32)C(O[Si](C)(C)C(C)(C)C)C1CC(=O)N(C)OC (stereo not drawn) | -56% (active) | -75.4% (active) | 20.4% | 44.1% | 19% | 40.7% | -36.6% (active) | 7.61% (active) | 3.64% (active) | 54.4% | -34% (active) | 25.5% | 7.75% (active) | 23.7% | 3.29% (active) | 16.8% | -13.4% (active) | 17.2%
10 | O=c1ssc(Cl)c1-c1ccccc1 | 124% | 111% | 89.4% | 88.7% | 98.4% | 118% | 83.7% | 126% | 104% | 95.9% | 95.7% | 114% | 98.4% | 95.2% | 89.3% | 93.5% | 104% | 113%
11 | CC1O[C@@H](OC2[C@H](OC(=O)/C=C/c3ccc(O)c(O)c3)C(COC3O[C@H](C)C(O)C(O)[C@@H]3O)O[C@@H](OCCc3ccc(O)c(O)c3)[C@H]2O)[C@@H](O)C(O)[C@H]1O (stereo partly drawn) | 105% | 104% | 106% | 105% | 104% | 90.3% | 102% | 108% | 108% | 116% | 83.1% | 98.8% | 103% | 108% | 98.2% | 103% | 99.4% | 99.3%
12 | Cc1cc(NCc2cc(Nc3ccnc4cc(Cl)ccc34)ccc2F)nc(Cl)n1 | 12% | 29.6% | 35.9% | 74.2% | 34% | 70.2% | 57% | 57.2% | 57.7% | 35.7% | 28% | 54.6% | 37% | 57% | 30% | 30.5% | 63.2% | 64.7%
13 | COc1ccc(-c2ccc3c(c2)sc2nc(-c4ccc(F)cc4)cn23)cc1 | 93.4% | 76.7% | 68.5% | 70.7% | 73.6% | 84.2% | 100% | 88% | 99.2% | 85.5% | 55.1% | 105% | 74.3% | 98.8% | 33.3% | 42.3% | 29.3% | 64.8%
14 | Cc1cc(NCCCCNc2ccnc3cc(Cl)ccc23)nc(Nc2ccc(C(=O)N3CCCCC3)cc2)n1 | -29% (active) | -35.8% (active) | 7.65% (active) | 82.7% | 34.8% | 97.2% | 29.8% | 8.51% (active) | -28.9% (active) | 47.5% | -23.5% (active) | 92.9% | -84.3% (active) | -70.2% (active) | -49.1% (active) | -48.9% (active) | -37.5% (active) | 25.8%
15 | CCN(CC)c1nc(SCC(=O)Nc2nc3ccc(C)cc3s2)nc(-c2ccccc2)c1C#N | 2.23% (active) | 61.4% | 89.5% | 77.4% | 80.7% | 93.7% | 65.7% | 93.2% | 83.4% | 96.4% | 75.8% | 93.3% | 98.5% | 97.9% | 85.1% | 83% | 110% | 104%
16 | Cc1cc[c-]cc1.Fc1c[c-]c(-c2ccccn2)c(F)c1.[Pt+2].c1ccc(P(C[PH+](c2ccccc2)c2ccccc2)c2ccccc2)cc1 | 16.8% | -4.4% (active) | 11% | 23.6% | -2.01% (active) | -3.95% (active) | 23.5% | 12.9% | 39.6% | 87.3% | 8.85% (active) | 20.6% | 8.28% (active) | 14.6% | 6.01% (active) | 9.8% (active) | 33.1% | 18%
